This is a sample that favours compounds with a hit; in the whole collection about 5.7% have one here.
BAZ2B block = qHTS Assay for Inhibitors of BAZ2B. AlphaScreen BAZ2B-H3K14Ac peptide displacement. 360,000 tested, 4.4% active. Bromodomain adjacent to zinc finger domain protein 2B (Homo sapiens), Q9UIF8. Potency, µM (doses to about 114 µM), inactives show at the highest dose activity change, negative = inhibition, hits mostly inhibitors; note: potency is the fitted concentration of half-maximal effect; % is set by controls: 0 for no effect and ±100 for the full control effect; nearly all actives have a fitted effect of over 60% in size
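BAZ2B 50 nM plus b-H3(5-23)K14Ac 50 nM, PBS pH 7.4/0.01% Tween-20, 30 min RT; compound added (max 110 uM), 30 min RT; streptavidin donor/Ni-chelate acceptor beads 10 ug/mL final, 20 min dark; AlphaScreen read.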
JMJD2A Tudor = qHTS Assay for Inhibitors of JMJD2A-Tudor Domain; Lysine-specific demethylase 4A (Homo sapiens), O75164; AlphaScreen JMJD2A-Tudor / H3K4me3 peptide binding; Potency, µM (doses to about 114 µM), without a hit: at the top dose activity change, negative = inhibition, hits mostly inhibitors; 390,000 tested, 4.4% active; AID 504339, 2011; note: potency is the fitted concentration of half-maximal effect; % is set by controls: 0 for no effect and ±100 for the full control effect; nearly all actives have a fitted effect of over 50% in size
PI5P4Ka inh = qHTS for Inhibitors of phosphatidylinositol 5-phosphate 4-kinase (PI5P4K) | Phosphatidylinositol 5-phosphate 4-kinase type-2 alpha (Homo sapiens), P48426 | PI5P4Kalpha enzyme, ADP-Glo luminescence, 60 min; hits give low values | max response, % | 330,000 tested, 1.2% active; active = max response of -50% or lower; inconclusive = between -30% and -50%; inactive = -30% or higher; note: value at the top dose of about 77 µM; % is set by controls: 0 for no effect and ±100 for the full control effect
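Luminescence from ADP-Glo served as readout of PI5P4Kalpha activity in a qHTS format. Reaction: enzyme, substrate, compound, ATP at 5 microM final, 60 min at RT.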
L3MBTL1 block = qHTS Assay for the Inhibitors of L3MBTL1; Lethal(3)malignant brain tumor-like protein 1 (Homo sapiens), Q9Y468; 230,000 tested, 0.66% active; AlphaScreen L3MBTL1–H3K9me1 peptide binding; Potency, µM (series often up to 57.1 µM), inactives show at the top dose activity, negative = inhibition, hits mostly inhibitors; AID 485360, 2010; note: potency is the fitted concentration of half-maximal effect; % is set by controls: 0 for no effect and ±100 for the full control effect; nearly all actives have a fitted effect of over 60% in size
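AlphaScreen assay: L3MBTL1 (50 nM final) was preincubated 30 min at room temperature with biotinylated H3(1-15)K9me1 peptide (75 nM final), then 30 min with library compounds; streptavidin donor and nickel chelate acceptor beads (10 ug/mL final) added, 30 min dark.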
HP1b chromo inh = HTS for Inhibitors of HP1-beta Chromodomain Interactions with Methylated Histone Tails; Chromobox protein homolog 1 (Homo sapiens), P83916; AlphaScreen HP1-beta / biotin-H3K9me3 peptide binding; Potency, µM (doses to about 114 µM), for inactives: at the highest dose activity change, negative = inhibition, usual class: inhibitors; 390,000 tested, 0.56% active; note: potency is the fitted concentration of half-maximal effect; nearly all actives have a fitted effect of over 70% in size
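Compound inhibition of the preformed complex between 50 nM HP1-beta and 50 nM biotinylated H3K9me3 peptide was read by AlphaScreen. Buffer was PBS pH 7.4 with 0.01% Tween-20. Incubations ran 30 min at room temperature, with 10 ug/mL donor/acceptor beads.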
KDM4E inh = qHTS Assay for Inhibitors of Human Jumonji Domain Containing 2E (JMJD2E); Lysine-specific demethylase 4E (Homo sapiens), B2RXH2; JMJD2E catalytic domain, FDH-coupled NADH fluorescence (FDH is formaldehyde dehydrogenase); Potency, µM (top dose mostly 57.1 µM), for the others: at the top dose activity change, negative = inhibition, usual class: inhibitors; 230,000 tested, 1.6% active; active = well fitted inhibition curve with a large enough effect, not every such curve was filed as active; inconclusive = small, poorly fitted or top-dose-only effect, or another doubt; inactive = no such curve, though single readings can be large or run the other way;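 note: potency is the fitted concentration of half-maximal effect; 0% = wells with enzyme and -100% = buffer wells without enzyme; nearly all actives have a fitted effect of over 50% in size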
* = called active by the depositor; u = inconclusive; x = no result given; [ ] = dose if it differs, or a comment. Unless noted, calls come from the whole dose curve; as a rule, active = well fitted inhibition curve with a large enough effect; inconclusive = small, poorly fitted or top-dose-only effect; inactive = no such curve, though single readings can be large or run the other way.

SMILES	BAZ2B block	JMJD2A Tudor	PI5P4Ka inh	L3MBTL1 block	HP1b chromo inh	KDM4E inh
O=C(CN1CCCCCC1)N/N=C/c1ccc(Cl)c(Cl)c1	50µM*	8.9µM*	-6	-9%	-24%	1%
O=C(COc1ncnc2ccccc12)NCc1ccc2c(c1)OCO2	-3%	-5%	6	3%	6%	3%
CCc1ccc(N=C2NC(=O)/C(=C/c3ccc(OCC(=O)O)c(OC)c3)S2)cc1	7.1µM*	28µM*	-75*	-22%	45µM*	x
CCN(CC)c1ccc(NC(=O)c2c(C)nn(-c3ccc(F)cc3)c2-n2cccc2)c(C)c1	35µM*	32µM*	x	x	-21%	x
CSc1nc(Nc2ccc(Cl)cc2)c(C#N)c(=O)[nH]1	-6%	-11%	-18	-2%	53%	x
Cc1ccc(C(=O)c2oc3ccccc3c2NC(=O)COc2ccccc2Cl)cc1	50µM*	-9%	x	x	37%	x
CCNc1cccc(S(=O)(=O)N2CCN(S(=O)(=O)c3ccc4c(c3)OCCO4)CC2)c1	x	-35%	x	x	x	x
CCC1CCCCN1C(=O)Nc1cc(Cl)ccc1OC (configuration not stated)	2%	-6%	4	0%	38%	-13%
COc1ccc(OC)c(NC(=O)c2nc(-c3ccccc3)oc2C)c1	x	-12%	0	x	53%	u
COc1cccc(C(=O)N2CCC(C(=O)NCc3ccc(C)cc3)CC2)c1	10%	-5%	-1	x	0%	x
Cc1cc(C)n2nc(C(=O)Nc3nnc(C4CC4)s3)nc2n1	-4%	8.9µM*	-4	2%	-14%	0%
CCOc1ccc(S(=O)(=O)NCCc2csc(-c3ccc(Cl)cc3)n2)cc1	5%	-5%	x	x	12%[57 µM]	x
COc1ccc(CN2CCCCCC2)cc1Br	u	3.5µM*	2	1%	u	x
CCOC(=O)N1CCC(NC(=O)C2CCN(C(=O)N3CCOc4ccccc43)CC2)CC1	30%	100µM*	0	x	3%	2%
CCCc1sc(C(=O)Nc2nnc(C3CC3)s2)cc1CC	-1%	-13%	7	9%	-1%	x
CCCCOc1ccccc1Cn1c(=O)sc2ccccc21	259%	197%	x	x	222%	x
COc1ccc(CCNC(=O)CSc2nnc(-c3ccco3)c(-c3ccco3)n2)cc1OC	45µM*	x	x	x	x	x
Cn1c(=O)n(C)c2cc(N3CCOCC3)c(NS(=O)(=O)c3cccc(C#N)c3)cc21	22µM*	50µM*	x	x	u	x
Cc1nn(CC(=O)NC2CC2)c(=O)c2cc3ccccc3n12	-1%	-6%	x	x	28%	x
COc1cccc(-c2nc(NCC3CCCO3)c3ccccc3n2)c1O (configuration not stated)	u	u	7	1%	-24%	4%
Cc1cccc(CNC(=O)Cc2csc3ccccc23)c1	11%	-5%	x	x	45%	x
CCN1/C(=C/c2ccc3cccc(C)c3[n+]2CC)Sc2ccccc21	50µM*	-28%	x	-11%	-5%	0%
Cc1cc(SCC(=O)c2ccc(O)c(O)c2)nc2ccccc12	18µM*	u	-22	-18%	u	u
O=c1cc(-c2ccc(O)cc2)oc2c([C@@H]3O[C@H](CO)[C@@H](O)[C@H](O)[C@H]3O)c(O)c([C@@H]3O[C@H](CO)[C@@H](O)[C@H](O)[C@H]3O)c(O)c12	-17%	-14%	-2	-1%	17%	u
COc1ccc(CCNS(=O)(=O)c2ccc(F)c(C(=O)Nc3ccc(Cl)cc3)c2)cc1OC	-15%	-24%	x	x	13%	x
Cc1ccc(-n2c(=S)[nH]c3c(oc4ccccc43)c2=O)cc1C	11%	0%	-17	3%	12%	-1%
CCOC(=O)c1ccc(N2C(=O)c3[nH]nc(-c4ccc(C)cc4)c3C2c2cccc(F)c2)cc1 (configuration not stated)	x	-31%	x	x	9%	x
Cc1ccc(-n2cccn2)cc1	-7%	-5%	0	5%	33%	2%

Screening data as filed in PubChem.
